Each structure is given as a SMILES string. The campaign covered roughly 2,000 compounds. About 80 (4%) were called active.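 How the source made its calls: active means aptamer displacement above 40%, near three times the noise of non-fluorescent compounds, on plates passing quality checks; inactive means the rest.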 This excerpt belongs to a sample that is enriched for actives.

The target in the experiment is Beta-adrenergic receptor kinase 1 (Homo sapiens) (UniProt P25098). Briefly: RNA aptamer-GRK2 binding blockers – biochemical, cherry pick 1, bead flow cytometry, confirmation (AID 504451).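 Further: negative values mostly reflect intrinsic compound fluorescence rather than true enhancement.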 As to conditions: bead-bound GRK2, FAM-aptamer displacement, at 10 µM, active compounds read high. A general note: In flow cytometry, cells or beads pass a laser one at a time.
Sequence of Beta-adrenergic receptor kinase 1 (Homo sapiens) (P25098 whole entry, looked up): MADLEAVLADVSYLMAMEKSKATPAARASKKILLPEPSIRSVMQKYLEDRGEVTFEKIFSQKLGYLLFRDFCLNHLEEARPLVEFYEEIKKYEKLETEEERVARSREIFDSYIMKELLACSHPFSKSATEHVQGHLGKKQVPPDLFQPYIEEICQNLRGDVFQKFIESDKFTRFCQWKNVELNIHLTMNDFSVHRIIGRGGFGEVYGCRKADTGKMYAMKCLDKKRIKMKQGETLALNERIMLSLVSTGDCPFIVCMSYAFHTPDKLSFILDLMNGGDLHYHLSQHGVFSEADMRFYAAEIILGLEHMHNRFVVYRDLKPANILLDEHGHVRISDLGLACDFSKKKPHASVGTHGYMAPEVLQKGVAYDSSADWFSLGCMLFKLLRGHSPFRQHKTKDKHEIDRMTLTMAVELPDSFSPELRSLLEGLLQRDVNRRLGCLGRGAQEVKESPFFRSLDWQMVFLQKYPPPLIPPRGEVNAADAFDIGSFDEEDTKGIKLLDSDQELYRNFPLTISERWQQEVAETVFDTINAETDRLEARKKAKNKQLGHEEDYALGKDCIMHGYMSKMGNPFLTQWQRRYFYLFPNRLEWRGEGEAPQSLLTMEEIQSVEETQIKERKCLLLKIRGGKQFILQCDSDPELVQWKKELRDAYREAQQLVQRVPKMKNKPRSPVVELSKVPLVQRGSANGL
Turning to `COc1ccc(N2C(=O)/C(=C/c3ccco3)C(=O)NC2=S)cc1`, the aptamer displacement was 86.6% (active). The figure for `O=C1NC(=O)N(Cc2ccco2)C(=O)/C1=C\c1cccn1CCOc1ccccc1` is 0.73% (inactive); for `Cc1c(C(=O)O)cccc1-n1c(C)cc(/C=C2\C(=O)NC(=O)N(c3ccc4c(c3)OCO4)C2=O)c1C` it is 37.1% (inactive).

The values above are taken from PubChem BioAssay AID504451 (NMMLSC, 2011).
